C diff growth – C. difficile growth inhibition; growth activity, negative = inhibition, % at 16 µg/mL (by protocol); 86,000 tested, 0.25% active; Clostridium difficile clinical isolate growth, OD600, 24 h; stronger effect = lower value; AID 1259249;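 active = mean growth activity at or below -80% and every replicate also at or below -80%; inconclusive = mean at or below -80% but some replicate above -80%; inactive = mean growth activity above -80%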
T cruzi growth-1 – blocks T. cruzi growth in NIH3T3 culture | T. cruzi beta-gal in NIH3T3, GalScreen luminescence, 90 h | inhibition, % at 8.34 µM | 77,000 tested, 5.9% active | AID 624255;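 active = mean inhibition above about 93%, with at least 55% of replicates each passing it, limit read from the data, passing the limit was not always enough; inconclusive = only one of those two conditions holds; inactive = neither condition holds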
Pf Dd2 inh – blocks growth of Plasmodium falciparum Dd2 parasites. P. falciparum Dd2 growth, SYBR Green, 72 h; stronger effect = lower value. activity change, % at 10 µM. 94,000 tested, 2.3% active; in the data active = activity change below about -80%; inconclusive = no clear call, values can overlap the other calls
T cruzi growth-2 – blocks T. cruzi growth in NIH3T3 host cells; shares compounds with T cruzi growth-1; T. cruzi beta-gal in NIH3T3, GalScreen luminescence, 90 h; inhibition, % at 8.35 µM; 5,600 tested, 72% active; AID 651739;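 active = mean replicate inhibition above about 95% and at least 55% of replicates individually reaching it, limit read from the data; inconclusive = only one of the two criteria is met; inactive = neither criterion is met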
T cruzi growth-3 – blocks T. cruzi growth in NIH3T3 host cells; inhibition, % at 2.09 µM; AID 651740; 5,600 tested, 21% active; T. cruzi beta-gal in NIH3T3, GalScreen luminescence, 90 h; shares compounds with T cruzi growth-1;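 active = mean inhibition above about 95%, with at least 55% of replicates also reaching it, limit read from the data; inconclusive = meets just one of the two conditions; inactive = meets neither condition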
3T3 cytotox – kills mouse NIH/3T3 fibroblasts. shares compounds with T cruzi growth-1. cytotoxicity (signal decrease), % at 8.35 µM. NIH/3T3 viability, CellTiter-Glo ATP luminescence, 90 h. 5,600 tested, 14% active;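 active = mean signal decrease across replicates above about 35% based on untreated-well scatter, with enough replicates individually passing, limit read from the data; inconclusive = no rule stated though some were filed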
3T3 cytotox 2 – kills mouse NIH/3T3 fibroblasts | NIH/3T3 viability, CellTiter-Glo ATP luminescence, 90 h | AID 651744 | shares compounds with T cruzi growth-1 | 5,600 tested, 56% active | inhibition, % at 24.9 µM;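 active = mean loss of cell viability signal at or above a set limit, and enough replicates individually reaching it; inconclusive = meets only the mean limit or only the replicate share; inactive = meets neither condition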
Hits are given with their value; ! = a repeat was not active. Rows were chosen to be rich in hits. Some 6.8% of all compounds tested hit in one or more screens of this group.

Screening Cc1cc(C(=O)Nc2cccc3c2O[C@@H](CN(C)Cc2ccccc2)[C@@H](C)CN([C@@H](C)CO)C3=O)n(C)n1 returned C diff growth inactive, T cruzi growth-1 inactive and Pf Dd2 inh inactive.
Cc1ccc(S(=O)(=O)Nc2ccc3c(c2)C(=O)N([C@H](C)CO)C[C@H](C)[C@H](CN(C)C(=O)Nc2cccc4ccccc24)O3)cc1 was read as C diff growth inactive, T cruzi growth-1 inactive and Pf Dd2 inh inactive.
Screening Cc1ccccc1S(=O)(=O)N1CC[C@@H]2[C@@H](CO)Nc3ccc(-c4ccc(C#N)cc4)cc3[C@@H]21 returned C diff growth inactive, T cruzi growth-1 inconclusive, Pf Dd2 inh inactive, T cruzi growth-2 97, T cruzi growth-3 inactive, 3T3 cytotox 66 and 3T3 cytotox 2 92.
COc1cccc(C#Cc2ccc3c(c2)O[C@H](CN(C)C)[C@H](C)CN([C@H](C)CO)S3(=O)=O)c1 was read as C diff growth inactive, T cruzi growth-1 inactive and Pf Dd2 inh inactive.
`COCC(=O)N1CCCCN2[C@H](CO)[C@@H](c3ccc(C#Cc4ccc(OC)cc4)cc3)[C@@H]2C1` gave C diff growth inactive, T cruzi growth-1 108, Pf Dd2 inh inactive, T cruzi growth-2 inconclusive, T cruzi growth-3 inactive, 3T3 cytotox inactive and 3T3 cytotox 2 86.
`C[C@H](CO)N1C[C@H](C)[C@H](CN(C)Cc2cccc(C(=O)O)c2)OCc2ccccc2-c2c(n(C)c3ccccc23)C1=O` gave C diff growth inactive, T cruzi growth-1 inactive and Pf Dd2 inh inactive.
Screening O=C(C1CCOCC1)N1C[C@@H]2N[C@H](C1)C2c1ccc(-c2cccc(F)c2)cc1 (stereo partly specified) returned C diff growth inactive and Pf Dd2 inh inactive.
CCCC#Cc1ccc2c(c1)O[C@H](CN(C)Cc1cncnc1)[C@@H](C)CN([C@@H](C)CO)S2(=O)=O was read as C diff growth inactive, T cruzi growth-1 inconclusive, Pf Dd2 inh inactive, T cruzi growth-2 107, T cruzi growth-3 101, 3T3 cytotox inconclusive and 3T3 cytotox 2 99.
`CO[C@H]1CN(C)C(=O)c2ccc(NS(C)(=O)=O)cc2OC[C@H](C)N(C(=O)NC(C)C)C[C@@H]1C` gave C diff growth inactive and Pf Dd2 inh inactive.
CO[C@@H]1CN(C)C(=O)c2ccc(NC(=O)c3nc4ccccc4s3)cc2OC[C@H](C)N(Cc2cncnc2)C[C@H]1C was read as Pf Dd2 inh inactive.
Screening CCCC#Cc1cnc2c(c1)C(=O)N([C@H](C)CO)C[C@@H](C)[C@@H](CN(C)C(=O)NC1CCCC1)O2 returned C diff growth inactive, T cruzi growth-1 inactive and Pf Dd2 inh inactive.
For O=C(NCc1ccncn1)[C@H]1[C@H](CO)[C@H]2Cn3c(ccc(-c4cccc(F)c4)c3=O)[C@H]2N1CC1CC1 the results were C diff growth inactive, T cruzi growth-1 inactive and Pf Dd2 inh inactive.
Screening C/C=C/c1ccc([C@H]2[C@@H](CO)N3CCCCN(C(=O)Nc4ccc(OC)cc4)C[C@H]23)cc1 returned C diff growth inactive, T cruzi growth-1 inconclusive, Pf Dd2 inh inactive, T cruzi growth-2 inactive, T cruzi growth-3 inactive, 3T3 cytotox inactive and 3T3 cytotox 2 90.
Screening C[C@H](CO)N1C[C@H](C)[C@@H](CN(C)C(=O)Nc2ccccc2)OCc2cn(nn2)CCCC1=O returned C diff growth inactive, T cruzi growth-1 127!, Pf Dd2 inh inactive, T cruzi growth-2 inactive, T cruzi growth-3 inactive, 3T3 cytotox inactive and 3T3 cytotox 2 inactive.
C[C@@H]1CCCCO[C@H](CN(C)C(=O)NC2CCCCC2)[C@H](C)CN([C@@H](C)CO)C(=O)c2cc(NS(=O)(=O)c3cccs3)ccc2O1 was read as C diff growth inactive, T cruzi growth-1 inactive and Pf Dd2 inh inactive.
Screening CS(=O)(=O)N1CCCCN2[C@@H](CO)[C@H](c3ccc(C4=CCCC4)cc3)[C@@H]2C1 returned C diff growth inactive, T cruzi growth-1 inconclusive, Pf Dd2 inh inactive, T cruzi growth-2 inactive, T cruzi growth-3 inactive, 3T3 cytotox inactive and 3T3 cytotox 2 inactive.
For CCCC#Cc1ccc([C@H]2[C@@H](C#N)N(C(=O)CN3CCOCC3)[C@H]2CO)cc1 the results were C diff growth inactive, T cruzi growth-1 98, Pf Dd2 inh inactive, T cruzi growth-2 103, T cruzi growth-3 inactive, 3T3 cytotox inactive and 3T3 cytotox 2 inconclusive.
`C[C@H]1CN([C@@H](C)CO)C(=O)c2cccc(NC(=O)C3CC3)c2O[C@@H]1CN(C)C(=O)Nc1cccc2ccccc12` gave C diff growth inactive, T cruzi growth-1 inactive and Pf Dd2 inh inactive.

Source: PubChem (Broad Institute)
